# Assay results taken from PubChem BioAssay (Tox21).
# Unmarked numbers belong to inactive results. Records with an inconclusive call do not appear. Entries that show only a call come without a potency. Activity calls are given as the source filed them. Unless noted, calls follow the shape of the dose curve; as a rule, active = well fitted curve in the direction sought with a large enough effect in the repeat runs; inconclusive = weak or mixed curves; inactive = no such curve, though single readings can be large; an effect the other way counts as inactive or inconclusive.
# Key:
# [1] = molecular target: Estrogen receptor (Homo sapiens) (UniProt P03372); test: qHTS assay to identify small molecule antagonists of the estrogen receptor alpha (ER-alpha) signaling pathway using the BG1 cell line in the presence of 0.1 nM 17-beta-estradiol (AID 1259244); also: nearly all actives have a fitted effect of over 50% in size; also: potency is read from the fitted curve at half-maximal effect
# Method in brief: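 Cells: VM7Luc4E2, endogenous ER-alpha, 4x ERE-luc stable. Pre-culture 5 d, phenol red-free, charcoal-stripped FBS. Plated 24 h, compound + E2 0.1 nM final, 22 h 37C/5% CO2. Readout ONE-Glo luminescence.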
# [2] = qHTS assay to identify small molecule HDAC inhibitors (AID 1259364); also: nearly all actives have a fitted effect of over 45% in size; also: potency is read from the fitted curve at half-maximal effect
# Method in brief: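 Luminescence from a cell-permeant luminogenic class I/II HDAC substrate reports endogenous deacetylase activity in intact HCT-116 cells treated with compounds for 2 h.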
# [3] = qHTS assay to identify small molecule HDAC inhibitors - cell viability counter screen (AID 1259365); also: series mostly up to about 92 µM; nearly all actives have a fitted effect of over 50% in size
# Method in brief: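 After overnight seeding at 1,500 cells per well, wild-type HCT-116 cultures took up compounds in DMSO for 2hr at 37 C. Viable cell content came from luminescence with CellTiter-Glo.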
# [4] = qHTS assay to identify small molecule agonists of the sonic hedgehog signaling (Shh) pathway - cell viability counter screen (AID 1259366); also: nearly all actives have a fitted effect of over 50% in size
# Method in brief: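 Same-well cytotoxicity read. Gli1-Luc reporter 3T3 cells; compounds 24hr, 37C/5% CO2; CellTiter-Fluor fluorescence.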
# [5] = qHTS assay to identify small molecule antagonists of the sonic hedgehog signaling (Shh) pathway - cell viability counter screen (AID 1259367); also: nearly all actives have a fitted effect of over 55% in size
# Method in brief: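 After a 4 hr settling period, 3T3 Gli1-Luc cells were treated with DMSO-dissolved chemicals and conditioned medium, kept 24 hr at 37C in 5% CO2, and assayed for viability by CellTiter-Fluor fluorescence following 1 hr reagent incubation.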
# [6] = qHTS assay to identify small molecule agonists of the sonic hedgehog signaling (Shh) pathway (AID 1259368; calls by dose curve;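 also: NIH/3T3-derived 3T3Gli1-Luc cells carrying a stable Gli1-driven firefly luciferase reporter; series mostly up to about 92 µM; nearly all actives have a fitted effect of over 15% in size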)
# Method in brief: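 3T3Gli1-Luc (NIH/3T3 clone, stable Gli1-Luc); 4 hr pre-incubation, then cpd in DMSO 24 hr, 37 C/5% CO2; luciferase reagent 30 min RT; luminescence.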
# [7] = qHTS assay to identify small molecule agonists of the androgen receptor (AR) signaling pathway in the presence of an antagonist - cell viability counter screen (AID 1259379); also: nearly all actives have a fitted effect of over 25% in size; also: potency is read from the fitted curve at half-maximal effect
# Method in brief: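 Cells: MDA-kb2 (MMTV-luc, AR and GR elements), 3,000/well, 5 hr settle. Added: nilutamide 3.0uM final, then compounds (15 conc.). Incubation: 16 hr, 37C, no CO2. Read-out: CellTiter-Fluor, 1 hr, fluorescence.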
# [8] = molecular target: Androgen receptor (Homo sapiens) (UniProt P10275); test: qHTS assay to identify small molecule agonists of the androgen receptor (AR) signaling pathway in the presence of an antagonist (AID 1259381; calls by dose curve; also: nearly all actives have a fitted effect of over 15% in size)
# Method in brief: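 MDA-kb2 cells, 3,000/well, rested 5hr at 37C/0% CO2 → nilutamide 3.0uM final or buffer → compounds, 15 conc. → 16hr at 37C → ONE-Glo, 30min RT → luminescence.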
# [9] = qHTS assay to identify small molecule antagonists of the estrogen receptor beta (ER-beta) signaling pathway - cell viability counter screen (AID 1259382); also: nearly all actives have a fitted effect of over 55% in size; also: potency is read from the fitted curve at half-maximal effect
# Method in brief: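 Cells: ER-beta-UAS-bla HEK293T, 2,000/well, 2% CS-FBS, 6 hr settle. Cpd + E2 (1nM final), 16 hr, 37C/5% CO2. Bla FRET substrate 2 hr RT, then CellTiter-Glo 30 min RT, luminescence.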
# [10] = molecular target: Estrogen receptor (Homo sapiens) (UniProt P03372); test: qHTS assay to identify small molecule agonists of the estrogen receptor alpha (ER-alpha) signaling pathway in the presence of an antagonist (AID 1259383; calls by dose curve; also: top concentration of the series differs between compounds; nearly all actives have a fitted effect of over 15% in size)
# Method in brief: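 VM7Luc4E2, endog. ER-alpha + 4×ERE-luc; charcoal-stripped FBS, phenol red-free, 5 d; 24hr plating; +10.0nM ICI-182,780 (final); cpds 15 conc, 22hr, 37C/5% CO2; ONE-Glo luminescence.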
# [11] = qHTS assay to identify small molecule agonists or antagonists of the thyroid stimulating hormone receptor (TSHR) signaling pathway - wild type cell line counter screen (AID 1259384; calls by dose curve)
# Method in brief: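 Wild-type HEK293 cells were plated 18 h at 37 C/5% CO2, pin-dosed with compound plus Ro20-1724 medium, held 30 min at room temperature, then given cAMP-d2 and anti-cAMP-cryptate; fluorescence was read after 1 h. Fifteen concentrations, triplicate.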
# [12] = molecular target: Thyrotropin receptor (Homo sapiens) (UniProt P16473); test: qHTS assay to identify small molecule antagonists of the thyroid stimulating hormone receptor (TSHR) signaling pathway (AID 1259385; calls by dose curve; also: nearly all actives have a fitted effect of over 20% in size)
# Method in brief: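 TSHR-HEK293 cells were plated and held 18 h at 37C/5% CO2, then given compound plus Ro20-1724 and stimulated with TSH at 1.5 ng/mL final. After 30 min at room temperature, cAMP was detected with cAMP-d2/anti-cAMP-cryptate (1 h) by fluorescence.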
# [13] = qHTS assay to identify small molecule agonists of the estrogen receptor alpha (ER-alpha) signaling pathway in the presence of an antagonist - cell viability counter screen (AID 1259386);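 also: cells exposed to compounds for 22 h at 37 °C before the viability read; nearly all actives have a fitted effect of over 30% in size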; also: potency is read from the fitted curve at half-maximal effect
# Method in brief: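 VM7Luc4E2, stripped-serum pre-culture 5 d; 24hr plating; +ICI-182,780 10.0nM final; cpds 15 conc, 22hr, 37C/5% CO2; CellTiter-Fluor added at 21hr, fluorescence 1hr later.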
# [14] = molecular target: Progesterone receptor (Homo sapiens) (UniProt P06401); test: qHTS assay to identify small molecule agonists of the progesterone receptor (PR) signaling pathway (AID 1346784; calls by dose curve; also: nearly all actives have a fitted effect of over 30% in size)
# Method in brief: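 Compounds were tested for PR agonism in HEK 293T cells bearing a beta-lactamase gene under UAS control. Treatment lasted 16 hr at 37C; signal came from fluorescence of a FRET substrate.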
# [15] = molecular target: Progesterone receptor (Homo sapiens) (UniProt P06401); test: qHTS assay to identify small molecule antagonists of the progesterone receptor (PR) signaling pathway (AID 1346795; active = well fitted inhibition curve with a large enough effect in the signal ratio in the repeat runs, not every such curve was filed as active; the % refers to the signal ratio; also: potency is read from the fitted curve at half-maximal effect)
# Method in brief: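 In HEK293T cells bearing the PR-UAS-bla reporter, compound effects on promegestone-driven (1 nM) beta-lactamase expression are assessed after 16 hr using a fluorescent FRET substrate incubated 2 hr at room temperature.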
# [16] = qHTS assay to identify small molecule antagonists of the sonic hedgehog signaling (Shh) pathway (AID 1259369; calls by dose curve; also: nearly all actives have a fitted effect of over 45% in size; also: potency is read from the fitted curve at half-maximal effect)
# Method in brief: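 3T3Gli1-Luc, conditioned-medium-stimulated, 24hr cpd, 37C/5% CO2; Gli1-driven firefly Luc luminescence after 30min RT with luciferase reagent. Cells plated 4hr before cpd.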
# [17] = qHTS assay to identify small molecule agonists of the estrogen receptor beta (ER-beta) signaling pathway - cell viability counter screen (AID 1259380); also: nearly all actives have a fitted effect of over 30% in size; also: potency is read from the fitted curve at half-maximal effect
# Method in brief: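 HEK293T ER-beta-UAS-bla; 2% CS-FBS; 6 hr pre-plate, 16 hr cpd at 37C/5% CO2; LiveBLAzer read first, then CellTiter-Glo 30 min RT, luminescence.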
# [18] = molecular target: Estrogen receptor beta (Homo sapiens) (UniProt Q92731); test: qHTS assay to identify small molecule antagonists of the estrogen receptor beta (ER-beta) signaling pathway (AID 1259378; active = well fitted inhibition curve with a large enough effect in the signal ratio in the repeat runs, not every such curve was filed as active; the % refers to the signal ratio; also: potency is read from the fitted curve at half-maximal effect)
# Method in brief: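 ER-beta-UAS-bla HEK293T (GripTite) cells in 2% charcoal-stripped FBS medium were preincubated 6 hr at 37C, dosed with compound, then stimulated with 1 nM E2 (final) for 16 hr; beta-lactamase reporter read by B/G FRET fluorescence after 2 hr substrate loading.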
# [19] = molecular target: Estrogen receptor beta (Homo sapiens) (UniProt Q92731); test: qHTS assay to identify small molecule agonists of the estrogen receptor beta (ER-beta) signaling pathway (AID 1259377; active = well fitted activation curve with a large enough effect in the signal ratio in the repeat runs, not every such curve was filed as active; the % refers to the signal ratio)
# Method in brief: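 Read-out: beta-lactamase FRET fluorescence. Cell line: ER-beta-UAS-bla HEK293T in 2% charcoal-stripped FBS. Exposure: 16 hr at 37C. Substrate step: 2 h at room temperature.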
# Chain of Progesterone receptor (Homo sapiens) (P06401 whole entry, looked up): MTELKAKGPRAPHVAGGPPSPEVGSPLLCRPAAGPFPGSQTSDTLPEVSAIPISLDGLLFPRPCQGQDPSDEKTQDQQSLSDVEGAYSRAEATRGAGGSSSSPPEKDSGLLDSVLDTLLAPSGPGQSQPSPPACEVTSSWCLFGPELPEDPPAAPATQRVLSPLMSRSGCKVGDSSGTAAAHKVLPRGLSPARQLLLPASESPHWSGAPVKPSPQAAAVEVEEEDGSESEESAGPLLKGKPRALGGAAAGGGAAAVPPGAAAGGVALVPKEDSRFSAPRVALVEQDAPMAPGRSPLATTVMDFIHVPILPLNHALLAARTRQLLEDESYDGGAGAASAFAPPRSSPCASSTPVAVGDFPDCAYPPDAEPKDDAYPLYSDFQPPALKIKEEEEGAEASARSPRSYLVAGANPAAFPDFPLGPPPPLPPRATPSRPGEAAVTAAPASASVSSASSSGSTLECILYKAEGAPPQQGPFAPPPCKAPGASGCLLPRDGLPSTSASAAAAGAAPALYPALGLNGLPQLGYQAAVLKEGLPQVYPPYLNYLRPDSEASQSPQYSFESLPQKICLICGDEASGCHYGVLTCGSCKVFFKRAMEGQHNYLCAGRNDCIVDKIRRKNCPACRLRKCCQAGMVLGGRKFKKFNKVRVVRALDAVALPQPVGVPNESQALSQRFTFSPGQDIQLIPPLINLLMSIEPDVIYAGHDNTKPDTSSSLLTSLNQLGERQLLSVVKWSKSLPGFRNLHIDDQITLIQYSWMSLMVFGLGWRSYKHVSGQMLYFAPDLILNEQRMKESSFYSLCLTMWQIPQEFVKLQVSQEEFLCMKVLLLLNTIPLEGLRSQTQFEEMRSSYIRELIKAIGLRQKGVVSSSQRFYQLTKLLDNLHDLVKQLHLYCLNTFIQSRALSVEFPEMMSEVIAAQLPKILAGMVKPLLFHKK
# Chain of Estrogen receptor (Homo sapiens) (P03372 whole entry, looked up): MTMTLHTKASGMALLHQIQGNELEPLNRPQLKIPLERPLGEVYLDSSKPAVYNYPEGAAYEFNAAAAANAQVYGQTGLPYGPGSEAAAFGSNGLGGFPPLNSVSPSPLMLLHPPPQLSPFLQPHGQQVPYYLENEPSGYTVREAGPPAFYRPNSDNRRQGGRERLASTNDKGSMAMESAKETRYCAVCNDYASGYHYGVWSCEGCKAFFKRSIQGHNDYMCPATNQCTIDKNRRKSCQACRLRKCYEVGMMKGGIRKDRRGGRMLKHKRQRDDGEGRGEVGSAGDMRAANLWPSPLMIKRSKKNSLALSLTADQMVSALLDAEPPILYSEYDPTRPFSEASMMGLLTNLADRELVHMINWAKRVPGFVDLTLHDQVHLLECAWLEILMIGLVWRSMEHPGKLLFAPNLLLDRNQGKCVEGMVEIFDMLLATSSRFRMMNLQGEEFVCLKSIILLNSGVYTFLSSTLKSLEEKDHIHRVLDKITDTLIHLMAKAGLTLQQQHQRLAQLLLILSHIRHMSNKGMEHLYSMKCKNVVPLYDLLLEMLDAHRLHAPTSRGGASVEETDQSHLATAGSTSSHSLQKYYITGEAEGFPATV
# Chain of Androgen receptor (Homo sapiens) (P10275 whole entry, looked up): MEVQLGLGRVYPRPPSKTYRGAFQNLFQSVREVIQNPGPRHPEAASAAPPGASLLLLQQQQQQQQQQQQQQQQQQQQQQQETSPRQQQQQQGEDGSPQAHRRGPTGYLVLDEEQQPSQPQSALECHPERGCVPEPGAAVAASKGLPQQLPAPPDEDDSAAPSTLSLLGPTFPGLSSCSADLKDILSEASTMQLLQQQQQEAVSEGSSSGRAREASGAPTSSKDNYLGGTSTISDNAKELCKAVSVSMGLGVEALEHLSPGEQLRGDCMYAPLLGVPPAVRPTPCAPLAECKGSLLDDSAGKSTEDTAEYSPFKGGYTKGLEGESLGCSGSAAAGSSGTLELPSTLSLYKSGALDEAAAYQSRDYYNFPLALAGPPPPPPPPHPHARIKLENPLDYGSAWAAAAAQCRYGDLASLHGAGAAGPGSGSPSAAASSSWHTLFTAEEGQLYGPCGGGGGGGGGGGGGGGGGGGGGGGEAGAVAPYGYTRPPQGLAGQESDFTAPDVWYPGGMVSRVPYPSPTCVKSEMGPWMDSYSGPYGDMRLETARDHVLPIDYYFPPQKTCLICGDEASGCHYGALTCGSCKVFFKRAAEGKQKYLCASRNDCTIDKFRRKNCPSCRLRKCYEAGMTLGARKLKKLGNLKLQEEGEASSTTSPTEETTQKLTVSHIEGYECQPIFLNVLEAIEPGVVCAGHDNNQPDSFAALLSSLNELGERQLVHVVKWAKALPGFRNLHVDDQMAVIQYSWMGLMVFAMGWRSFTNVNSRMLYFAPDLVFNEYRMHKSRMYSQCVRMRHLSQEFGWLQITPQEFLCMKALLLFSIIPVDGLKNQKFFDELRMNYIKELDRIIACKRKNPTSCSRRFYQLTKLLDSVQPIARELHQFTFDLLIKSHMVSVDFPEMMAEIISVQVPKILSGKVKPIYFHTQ
# Chain of Thyrotropin receptor (Homo sapiens) (P16473 whole entry, looked up): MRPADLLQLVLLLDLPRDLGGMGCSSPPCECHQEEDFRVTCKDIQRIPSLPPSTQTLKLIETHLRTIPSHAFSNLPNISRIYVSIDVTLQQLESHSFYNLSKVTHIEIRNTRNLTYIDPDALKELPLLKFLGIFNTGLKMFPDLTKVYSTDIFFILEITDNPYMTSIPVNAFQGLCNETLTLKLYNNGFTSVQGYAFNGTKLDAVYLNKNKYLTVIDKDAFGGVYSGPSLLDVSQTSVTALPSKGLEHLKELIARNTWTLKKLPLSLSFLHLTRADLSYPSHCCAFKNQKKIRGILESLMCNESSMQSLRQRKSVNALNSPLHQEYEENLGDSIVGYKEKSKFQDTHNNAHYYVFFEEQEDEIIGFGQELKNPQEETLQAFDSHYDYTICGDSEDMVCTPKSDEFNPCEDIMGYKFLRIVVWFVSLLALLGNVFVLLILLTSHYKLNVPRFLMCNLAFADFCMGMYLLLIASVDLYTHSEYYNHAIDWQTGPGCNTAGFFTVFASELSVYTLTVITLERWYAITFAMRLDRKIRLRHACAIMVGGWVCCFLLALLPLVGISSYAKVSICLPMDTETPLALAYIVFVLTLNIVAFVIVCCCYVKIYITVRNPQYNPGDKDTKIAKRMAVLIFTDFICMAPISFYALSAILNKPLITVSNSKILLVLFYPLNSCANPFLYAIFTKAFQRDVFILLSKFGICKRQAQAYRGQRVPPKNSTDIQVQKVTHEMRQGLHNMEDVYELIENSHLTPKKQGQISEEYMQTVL
# Chain of Estrogen receptor beta (Homo sapiens) (Q92731 whole entry, looked up): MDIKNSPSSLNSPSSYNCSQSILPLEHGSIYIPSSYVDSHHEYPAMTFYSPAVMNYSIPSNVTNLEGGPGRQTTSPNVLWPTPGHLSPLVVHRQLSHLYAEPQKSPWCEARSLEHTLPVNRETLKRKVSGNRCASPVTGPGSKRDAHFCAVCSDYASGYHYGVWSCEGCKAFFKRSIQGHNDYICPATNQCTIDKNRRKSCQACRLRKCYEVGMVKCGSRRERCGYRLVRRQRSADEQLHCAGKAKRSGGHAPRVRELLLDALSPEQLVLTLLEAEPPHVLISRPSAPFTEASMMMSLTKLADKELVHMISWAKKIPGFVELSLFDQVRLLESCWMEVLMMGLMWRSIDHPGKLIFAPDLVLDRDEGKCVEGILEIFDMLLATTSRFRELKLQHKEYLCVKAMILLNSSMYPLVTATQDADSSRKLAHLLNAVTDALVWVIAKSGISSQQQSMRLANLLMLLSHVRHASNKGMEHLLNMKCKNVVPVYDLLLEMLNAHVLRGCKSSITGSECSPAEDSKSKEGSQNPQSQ
Structure (SMILES),Potency [1],Potency [2],Potency [3],Potency [4],Potency [5],Potency [6],Potency [7],Potency [8],Potency [9],Potency [10],outcome [11],Potency [12],Potency [13],outcome [14],Potency [15],Potency [16],Potency [17],Potency [18],Potency [19]
CCc1cccc(CC)c1NC(=O)C(=O)O,inactive,inactive,inactive,inactive,inactive,inactive,inactive,inactive,inactive,inactive,inactive,inactive,inactive,inactive,inactive,,,,
O=C(O)c1cccc(Cl)n1,inactive,inactive,inactive,inactive,,inactive,,inactive,inactive,inactive,inactive,inactive,inactive,inactive,inactive,30.6 µM (active),inactive,,
CCN(CC)c1cccc(C)c1,inactive,inactive,inactive,inactive,inactive,inactive,inactive,,inactive,inactive,inactive,inactive,inactive,,inactive,,inactive,,
NCCCCCCNCCCCCCN,inactive,inactive,inactive,,,inactive,inactive,,inactive,inactive,,,inactive,inactive,inactive,,inactive,,
O=C(Nc1ccc(Cl)c(Cl)c1)c1cc(Cl)cc(Cl)c1O,3.44 µM (active),1.22 µM (active),inactive,,,inactive,6.86 µM (active),,19.3 µM (active),inactive,,,7.7 µM (active),inactive,4.86 µM (active),3.86 µM (active),21.7 µM (active),,
OCCCS,inactive,inactive,inactive,inactive,inactive,,,inactive,inactive,inactive,inactive,inactive,,inactive,inactive,,inactive,inactive,
C=C1C(C)(C)[C@@]2(Cl)C(Cl)[C@]1(Cl)C(Cl)(Cl)C2(Cl)Cl (some centres undefined),inactive,inactive,inactive,,inactive,,,inactive,,inactive,inactive,,,,,,60 µM (active),30.1 µM (active),
COc1cccc(CCc2ccccc2OCC(CN(C)C)OC(=O)CCC(=O)O)c1 (centres undefined),inactive,inactive,inactive,,inactive,,inactive,,21.1 µM (active),inactive,inactive,inactive,inactive,inactive,,16.8 µM (active),23.7 µM (active),,
CC(C)=C1CC[C@@H](C)CC1=O,inactive,inactive,inactive,inactive,inactive,,inactive,,inactive,inactive,inactive,inactive,inactive,,inactive,inactive,inactive,inactive,inactive
